Drawing on PubChem BioAssay (Tox21), this text covers outcome for 40 molecules.

Records with an inconclusive call do not appear. Active and inactive are the calls of the source. The call rests on the fitted dose curve; in most records, active means well fitted activation curve with a large enough effect in the repeat runs; inconclusive means weak or mixed curves; inactive means no such curve, though single readings can be large or run the other way.

This assay can be described thus: qHTS assay for small molecules that induce genotoxicity in human embryonic kidney cells expressing luciferase-tagged ATAD5 (AID 651632). Further: nearly all actives have a fitted effect of over 15% in size. To be noted: HEK293T ATAD5-luciferase induction, 16 h; series mostly up to 83.3 µM. From the text: U.S. Tox21 Program National Center for Advancing Translational Sciences [NCATS] NIH Chemical Genomics Center [NCGC] U.S. Environmental Protection Agency [EPA] National Institutes of Environmental Health Sciences [NIEHS] National Toxicology Program [NTP] U.S. Food and Drug Administration [FDA] Tox21 Assay Overview: As cancer cells divide rapidly and during every cell division they need to duplicate their genome by DNA replication. The failure to do so results in the cancer cell death. Based on this concept, many chemotherapeutic agents were developed but have limitations such as low efficacy and severe side effects etc. A new cell based assay was developed to find the compounds that effectively block DNA replication either by directly damaging DNA or by inhibiting other cellular mechanisms. Enhanced Level of Genome Instability Gene 1 (ELG1; human ATAD5) protein levels increase in response to various types of DNA damage. Using a luciferase reporter-gene tagged with ATAD5, a cell-based assay [developed by Kyungjae Myung, NHGRI, NIH] was used to measure the induction of ATAD5 in human embryonic kidney cells (HEK293T). So, increase in luciferase activity can be used to identify the compounds that cause genetic stress.
Tox21 Assay Protocol Summary: For genotoxicity screening, 2,000 cells in 5 uL/well were dispensed into white, solid-bottom 1536-well plates using a Multidrop Combi (Thermo Scientific) dispenser. Following transfer of 23 nL compound or DMSO vehicle by a pin tool, the plates were incubated 16 hr at 37C and 5% CO2. 5 ul Amplite (AAT Bioquest, Inc.) was then added to each plate and following 30 min incubation at room temperature, luciferase activity was quantified on a ViewLux CCD-based plate reader.
(Quantitative high-throughput screening tests each substance at several concentrations.)
For the molecule `OCCOCCOCCO`, the molecule was called inactive. For `CN(C)CCOCCN(C)C`, the outcome was inactive. For `Cc1cc(C)c(C)cc1C` the value was “inactive”; for `Cc1occc(=O)c1O`, “inactive”; for `Nc1ccccc1[N+](=O)[O-]`, “inactive”. Consider `CCCCCCCCCCCCS`, for which the outcome was inactive.

In the case of `C#C[C@]1(O)CC[C@H]2[C@@H]3CCC4=CC(=O)CC[C@@H]4[C@H]3CC[C@@]21C`, the molecule was classed as inactive. Regarding `CCCCC(CC)COC(=O)CS` (stereo not given), the result was inactive. With `CCN(CC)c1ccc(C(=O)c2ccccc2C(=O)O)c(O)c1` the entry was “inactive”; with `CC[C@H](C)C(=O)O[C@H]1C[C@@H](C)C=C2C=C[C@H](C)[C@H](CC[C@@H]3C[C@@H](O)CC(=O)O3)[C@H]21`, “inactive”; with `CC(=O)Nc1ccccc1`, “inactive”. For `OC[C@H]1O[C@@](CO)(O[C@H]2O[C@H](CO)[C@@H](O)[C@H](O)[C@H]2O)[C@@H](O)[C@@H]1O` the value was “inactive”; for `Cc1cccc(O)c1`, “inactive”; for `Cc1cccnc1`, “inactive”. With `C[C@H]1C[C@H]2[C@@H]3CCC4=CC(=O)C=C[C@]4(C)[C@@]3(F)[C@@H](O)C[C@]2(C)[C@@]1(O)C(=O)CO` the entry was “inactive”; with `Oc1cccc2ccccc12`, “inactive”; with `O=C(O)CC(C(=O)O)C(CC(=O)O)C(=O)O` (stereo not given), “inactive”. Regarding `C=CCOC(=O)c1ccccc1C(=O)OCC=C`, the result was inactive. As for `C#CCN(C)Cc1ccccc1`, the outcome was inactive. With `CC(=O)CC(=O)Nc1ccccc1C` the entry was “inactive”; with `CCCCCC/C(C=O)=C\c1ccccc1`, “inactive”; with `CC(=O)CC(=O)Nc1ccccc1`, “inactive”.

As for `CCOC(=O)NNc1nncc2ccccc12`, the result was inactive.

For the molecule `Cc1ccc2oc(=O)ccc2c1`, the outcome was inactive.

Turning to `O=c1[nH]c(=O)n([C@H]2C[C@H](O)[C@@H](CO)O2)cc1Br`, the call was inactive. For the molecule `CCCCC(CC)COC(=O)C(C#N)=C(c1ccccc1)c1ccccc1` (stereo not given), the molecule was called inactive. With `CN(C)CCCN`, the molecule was classed as inactive. For `O=S1(=O)CC=CC1` the value was “inactive”.

In the case of `CCN(CC)CCCC(C)Nc1ccnc2cc(Cl)ccc12` (stereo not given), the call was inactive. For `COc1ccc(NC(C)=O)cc1N` the value was “inactive”; for `O=C(CC(C(=O)OC1CCCCC1)S(=O)(=O)O)OC1CCCCC1` (stereo not given), “inactive”; for `COc1ccc(Cl)cc1C(=O)NCCc1ccc(S(=O)(=O)NC(=O)NC2CCCCC2)cc1`, “inactive”. With `CCCCN(CCCC)CCCC` the entry was “inactive”. For `FC(F)(F)c1ccc(Cl)c(Cl)c1` the value was “inactive”; for `CC(=O)Nc1cccc(O)c1`, “inactive”. `OCC(CO)(CBr)CBr`: the call was inactive. For `CCc1cccc(C)c1N` the value was “inactive”; for `OCc1cccnc1`, “inactive”; for `CCCCCCCCCC`, “inactive”. Turning to `c1ccc2c(c1)ccc1ccccc12`, the molecule was classed as inactive.
